± gives the standard deviation.
Each sequence was assayed on MILI (PIWIL2) piRISC loaded with piRNA #1 (26 nt) (assay: pre-steady-state target cleavage rate (min^-1); guide: piRNA #1 5'p-UGAGGUAGUAGGUUGUAUAGUAUCCA; MIWI and MILI are mouse PIWI proteins and EfPiwi is from a freshwater sponge; tags in brackets are library labels; higher = faster piRNA-guided slicing of the target). Details: auxiliary factor: 500 nM mouse GTSF1.
Summary of the method: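 The pre-steady-state cleavage rate came from a burst-and-steady-state fit to pooled data from three Cleave-'n-Seq trials, in which uncleaved targets were sequenced and normalised to depth and to weakly complementary targets. Each reaction held 0.1 nM transcribed, DNA-blocked target RNA library and 1 nM active affinity-purified piRISC carrying one synthetic guide, with or without 500 nM GTSF1 partner protein, in HEPES–potassium acetate buffer at 33 °C for 0–8 or 0–960 min. k3 was capped at 0.0001 min^-1.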

Row | Sequence | pre-steady-state target cleavage rate
1 | GGAGACCUUACUAUACAUCCAACUACCUCA | 0.0082 ± 0.003
2 | GGAGACCUAUGAUAACUUGCUACUACCUCA | < 0.0001
3 | GGAGACCUUACUAUACAUCCUACAACCUCA | 0.214 ± 0.019
4 | GGAGACCAUACUAUACUACCUACAACCUCA | 0.185 ± 0.023
5 | GGAGACCUAUCUAAACAUCCUACUACCUCA | 0.116 ± 0.015
6 | GGAGACCUAUGAUUACAACGUACUACCACA | 0.00319 ± 0.0028
7 | GGAGACCUAUGAAUACAUCCUACUACCACA | 0.0133 ± 0.0041
8 | GGAGACCUAUGUUUACAAGCUACUACCUCA | 0.0793 ± 0.017
9 | GGAGACCUAUGUAUACAUCCUACUACGUCA | 0.0275 ± 0.0061
10 | GGAGACCUUAGUAUACAUCCUACUACCUCA | 0.126 ± 0.018
11 | GGAGACCUAUGUAUUCAACCUACUUCCUCA | 0.00515 ± 0.0026
12 | GGAGACCUAUGUAUACAACCUACUUACCUCA | 0.0503 ± 0.0043
13 | GGAGACCAUACUUUACAUCCUACUACCUCA | 0.296 ± 0.029
14 | GGAGACCUAUGAUUAUCAACCUACUACCUCA | 0.00367 ± 0.0025
15 | GGAGUGGAUUCUAUACAACCUACUAGCUCA | 0.0603 ± 0.012
16 | GGAGACCUAUCUAUACAACCUACUACCUA | 0.0666 ± 0.0086
17 | GGAGACCUAUGAAUACAACCUACUAACCUCA | 0.0105 ± 0.0027
18 | GGAGACCUUACUAAACUACCUACUACCUCA | 0.104 ± 0.013
19 | GGAGACCUAUCUAUACAACCUACAUGCUCA | 0.068 ± 0.021
20 | GGAGACCUAUGAUAUGUUGCUACAACCUGA | < 0.0001

Row | Sequence | pre-steady-state target cleavage rate
21 | GGAGACCUUAGUAUACAAGCUACUACCUCA | 0.174 ± 0.012
22 | GGAGACCUAUGUAUAUAACCUACUACCUCA | 0.0579 ± 0.0076
23 | GGAGACCUAACUAUUCAACGUACUACCUCA | 0.0113 ± 0.0053
24 | GGAGACCUAACUUAUCAACCUACUACCUCA | 0.0153 ± 0.0078
25 | GGAGAGGAUACUAUACAACCUACUAACCUCA | 0.159 ± 0.016
26 | GGAGACCUAACUUUACUACCUACUACCUCA | 0.0581 ± 0.013
27 | GGAGACCUAUCUAUAUCAACCUACUACCUCA | 0.00847 ± 0.0035
28 | GGAGACCUUUCUAUACAACCAACUACCUCA | 0.00462 ± 0.0029
29 | GGAGACCUUACUAUACAAGCAACUACCUCA | 0.0104 ± 0.0031
30 | GGAGACCUUACUAUUCUACCUACUACCUCA | 0.124 ± 0.0096
31 | GGAGACCUAUGUAUACAACCUACUUCCUGA | 0.00819 ± 0.0021
32 | GGAGACCUUACUUUACAACCUACUACCUGA | 0.0835 ± 0.014
33 | GGAGACCUUAGUAUACAACCUACUACCACA | 0.101 ± 0.013
34 | GGAGAGUAUACUAUACAACCUACUACCUCA | 0.184 ± 0.011
35 | GGAGACCUAUGAAUACAACCUACAACCUCA | 0.0078 ± 0.0029
36 | GGAGACGAUAGUAUACAACCUACUACCACA | 0.136 ± 0.015
37 | GGAGACCUAUGUAUACAACCUACUACCUCC [g2:g19:cont:t1C] | 0.0539 ± 0.0077
38 | GGAGACCUAUGUAUACUUCCUACUACCUCA | 0.0232 ± 0.005
39 | GGAGACCUAUGAAUACCAACCUACUACCUCA | 0.00269 ± 0.0026
40 | GGAGACCUAUGAAUACUAGCUACUACCUCA | 0.00307 ± 0.002

Reference: the supplement of paper PMC10338343
